Measurements from PubChem BioAssay AID463173 (ICCB-Longwood Screening Facility, Harvard Medical School, 2010).
Hit rate of the full screen: of about 52,000 compounds, about 4,300 (8.3%) were called active. Cut-off read from the data, not from the text of the source: active = survival mostly below about 52% (no sharp cut-off); inactive = mostly above about 56%. Only a selection was taken, and actives are over-represented in it overall.

test system: DeltatarO mutant; test: S. aureus survival, RN4220 and DeltatarO strains – OD600, teichoic acid synthesis inhibitors, primary screen (AID 463173); conditions: S. aureus RN4220 wild type/DeltatarO growth, OD600, 18 h, stronger effect = lower value, screened at 18.75 µg/mL (by protocol)

Row | SMILES | survival
1 | Cc1cccc(N2CCN(C(=O)CN3C(=O)COc4ccc(S(=O)(=O)N5CCCC5)cc43)CC2C)c1 (stereo not given) | 77% (inactive)
2 | N=C(N=Nc1c(O)n(Cc2ccccc2)c2ccccc12)SCC(=O)Nc1ccccc1 | 23% (active)
3 | CCc1ccc(CN(C(=O)c2nc(SC)ncc2Cl)C2CCS(=O)(=O)C2)cc1 (stereo not given) | 71% (inactive)
4 | Cc1onc(-c2ccccc2Cl)c1C(=O)NC(C(=O)O)C(C)C (stereo not given) | 86% (inactive)
5 | CCN1c2ccccc2-c2nc(SCC(=O)Nc3ccc(C)c(Cl)c3)ncc2S1(=O)=O | 25% (active)
6 | COc1ccc(CCNC(=O)c2nc(SCc3ccccc3F)ncc2Cl)cc1OC | 64% (inactive)
7 | COc1ccccc1CNC(=O)c1cnc2sc(N3CCCCC3)nn2c1=O | 66% (inactive)
8 | Cc1ccc(NC(=O)C(=O)NCC(c2cccnc2)N2CCc3ccccc32)cc1Cl (stereo not given) | 97% (inactive)
9 | CCc1ccc2oc(-c3ccc(N)cc3)nc2c1 | 34% (active)
10 | Cc1ccc(C2=NNC(c3cccnc3)=Nc3ccc(F)cc32)o1 | 96% (inactive)
11 | COc1ccc(C(=O)Nc2nnc(S(=O)(=O)N(CC(C)C)c3ccc(C)cc3)s2)cc1OC | 68% (inactive)
12 | CCC(C)NC(=O)c1ccc2c(c1)N(Cc1ccccc1F)C(=O)c1ccccc1S2=O (stereo not given) | 64% (inactive)
13 | COc1ccc(OC)c(S(=O)(=O)Nc2cccc(-c3ccc(N4CCCCC4)nn3)c2)c1 | 83% (inactive)
14 | Clc1ccc(-c2nnn3c2nc(NCc2ccc4c(c2)OCO4)c2ccccc23)cc1 | 59% (inactive)
15 | CC(CCc1ccccc1)NC(=O)Cn1ncc2c3ccccc3n(Cc3ccccc3)c2c1=O (stereo not given) | 81% (inactive)
16 | Cc1[nH]c2ccc(CNS(=O)(=O)c3ccc(S(=O)(=O)N4CCOCC4)cc3)cc2c1C | 91% (inactive)
17 | O=C(CSc1ncc(-c2ccc(F)cc2)n1Cc1ccco1)OC1CCCCC1 | 108% (inactive)
18 | COc1cc(C)ccc1OCCSc1nnc(-c2cccs2)o1 | 40% (active)

Row | SMILES | survival
19 | CC(C)c1ccc(NS(=O)(=O)c2ccc3[nH]cc(C(=O)NCCc4ccccc4)c(=O)c3c2)cc1 | 73% (inactive)
20 | COCCn1c(=O)[nH]c2cc(C(=O)N3CCN(c4ccc(F)cc4)CC3)ccc2c1=O | 70% (inactive)
21 | COc1ccc2[nH]c(=O)c(CN(Cc3ccco3)C(=S)NCc3ccco3)cc2c1 | 65% (active)
22 | COc1ccc(CNS(=O)(=O)c2cnc(N)nc2)cc1 | -2% (active)
23 | Cc1ccc(C)c(S(=O)(=O)c2nnn3c2nc(NC2CCCCC2)c2sccc23)c1 | 40% (inactive)
24 | COc1ccc(OC)c(NCc2cccn2-c2nnc(N3CCCCC3)s2)c1 | 93% (inactive)
25 | COc1cc(NC(=O)CSc2nc(-c3cccs3)cc(C(F)(F)F)n2)cc(OC)c1OC | 49% (inactive)
26 | O=C(CSc1ncc(CO)n1Cc1ccccc1)Nc1nc2ccccc2s1 | 122% (inactive)
27 | Nc1nonc1-c1nc2ccccc2n1CC(=O)Nc1cccc(Cl)c1Cl | 66% (inactive)
28 | CCCS(=O)(=O)c1ncc(Cl)c(C(=O)Nc2c(C(=O)c3ccccc3)oc3ccccc23)n1 | 102% (inactive)
29 | Cc1ccc(CNC(=O)C2CCN(c3nc4ccccc4n(C)c3=O)CC2)cc1 | 87% (inactive)
30 | CCOC(=O)c1ccc(NC(=O)CSc2c3c(nc4cc(Cl)ccc24)CCCC3)cc1 | 68% (inactive)
31 | CCOc1cc(CNC(=O)c2ccc(Cn3c(=O)c4cccn4c4cccnc43)cc2)ccc1OC | 52% (active)
32 | Cc1ccc(-c2noc(-c3nnn(CC(=O)Nc4ccc(C)cc4Cl)c3N)n2)cc1 | 83% (inactive)
33 | COc1ccc(-c2nc3nc(C)cc(Nc4ccc(C(C)=O)cc4)n3n2)cc1 | 54% (inactive)
34 | COc1cccc(NC(=O)Nc2ccc3c(c2)N(C)C(=O)c2ccccc2S3)c1 | 51% (inactive)
35 | Cc1cc(Nc2ccccc2O)nc(C)n1 | 67% (inactive)
